This note sets out measurements from PubChem BioAssay (Tox21).

A short description of assay [1]: Nuclear factor erythroid 2-related factor 2/antioxidant responsive element (Nrf2/ARE) small molecule agonists: qHTS cell viability counter screen in human keratinocytes (AID 1919968; active = well fitted curve in the direction sought with a large enough effect in the repeat runs; an effect the other way counts as inactive or inconclusive; also: nearly all actives have a fitted effect of over 55% in size). An outline of the steps:
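HaCaT ARE reporter line, 1,500 cells/well; 5 h settle, 37 C/5% CO2; cpd in DMSO pinned; 23 h exposure; CellTiter-Fluor, 1 h; fluorescence.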
A general note: qHTS replaces the single test concentration by a dilution series.

Assay [2] in a line: Nuclear factor erythroid 2-related factor 2/antioxidant responsive element (Nrf2/ARE) small molecule agonists: luciferase reporter gene qHTS assay in human keratinocytes (AID 1919969). Also: nearly all actives have a fitted effect of over 35% in size. Also: potency is read from the fitted curve at half-maximal effect.
The target of assay [3] is KiSS-1 receptor (Homo sapiens) (UniProt Q969F8). As to the kind of experiment: Human kisspeptin (KISS1R) small molecule agonists, calcium flux assay in KISS1R-HEK293 cells (AID 1920064; active = well fitted curve in the direction sought with a large enough effect in the repeat runs; an effect the other way counts as inactive or inconclusive). The gist of the method:
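Stable human KISS1R HEK293 line; 18 h plating, 37 C/5% CO2; calcium dye 1 h 37 C; compound pin transfer; kinetic fluorescence Ex/Em 480/540, 3 min.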
Background: Calcium assays in cells follow changes in intracellular calcium, usually with a dye or a luminescent sensor.

Assay [4] is described as follows: G protein-coupled receptor (GPCR) small molecule agonists, calcium flux assay: HEK293 wild type cell line counter screen (AID 1920065). The gist of the method:
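Kinetic fluorescence at Ex/Em 480/540, recorded every second over 3 min, served as the read-out after compound addition. Each compound was tested at 15 concentrations in triplicate on cells pre-loaded with calcium dye for 1 h.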

A short description of assay [5]: p53 small molecule agonists, cell-based qHTS assay with human liver microsomes: qHTS cell viability counter screen (AID 1963579). Also: nearly all actives have a fitted effect of over 45% in size. The gist of the method:
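Metabolically activated exposure: compounds, human liver microsomes and NADPH (0.5 mg/mL final apiece) were added to p53RE-bla cells seeded 5 h earlier, left 16 h at 37 C, and then assessed for viability by CellTiter-Glo luminescence.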

Assay [6] is described as follows: p53 small molecule agonists, cell-based qHTS assay with rat liver microsomes: qHTS cell viability counter screen (AID 1963580). Also: nearly all actives have a fitted effect of over 45% in size. An outline of the steps: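 Viability is assessed in parallel with the p53 reporter read: HCT-116 p53RE-bla cells receive compounds plus rat microsomes and NADPH (0.5 mg/mL final apiece), incubate 16 h at 37 C, and then CellTiter-Glo luminescence is recorded.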

Assay [7] can be described thus: p53 small molecule agonists, cell-based qHTS assay: qHTS cell viability counter screen (AID 1963581). Also: nearly all actives have a fitted effect of over 45% in size. The gist of the method: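 HCT-116 p53RE-bla cells, 4,000/well, plated 5 h before compound pin transfer; 16 h at 37 C; bla substrate 2 h RT; then CellTiter-Glo, 30 min RT, luminescence.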
Assay [8] addresses 5-hydroxytryptamine receptor 2A (Homo sapiens) (UniProt P28223). As to the kind of experiment: 5-hydroxytryptamine receptor 2A (HTR2A) small molecule antagonists, cell-based qHTS assay (AID 1963586). Also: nearly all actives have a fitted effect of over 45% in size. An outline of the steps: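 Antagonist-mode intracellular calcium assay: DOI (4 nM) added after 5 min compound pre-incubation at room temperature to dye-loaded HTR2A-CHO cells. Fluorescence followed for 3 min, sampled every second.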

Assay [9] shares this target. Briefly: 5-hydroxytryptamine receptor 2A (HTR2A) small molecule agonists, cell-based qHTS assay (AID 1963587). Also: nearly all actives have a fitted effect of over 30% in size. The gist of the method:
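CHO cells stably expressing human HTR2A, plated 18 h, loaded with calcium dye 1 h at 37 C. Agonist mode: compounds added and intracellular calcium fluorescence recorded kinetically for 2 min at 1 sec intervals.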

Assay [10] concerns the target Muscarinic acetylcholine receptor M1 (Homo sapiens) (UniProt P11229). Briefly: Cholinergic receptor muscarinic 1 (CHRM1) small molecule antagonists, cell-based qHTS assay (AID 1963588). Also: nearly all actives have a fitted effect of over 40% in size. The gist of the method: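 CHRM1-CHO calcium-flux assay, antagonist mode. Cells were seeded 18 h, dye-loaded 1 h at 37 C and given compound for 5 min at RT, then acetylcholine was added at 50nM. FDSS fluorescence was read 3 min; 15 concentrations, three runs.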

Assay [11] has the same target. Briefly: Cholinergic receptor muscarinic 1 (CHRM1) small molecule agonists, cell-based qHTS assay (AID 1963589). Also: nearly all actives have a fitted effect of over 35% in size. The gist of the method: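 Human M1 in stable CHO line; 18 h plating, 1 h dye load 37 C; cpd added (agonist mode); Ca2+ fluorescence kinetic read, 1 s intervals; 15 conc, 3 runs.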
Assay [12] is described as follows: cAMP Responsive Elements (CRE) small molecule agonists, cell-based qHTS assay (AID 1963590). An outline of the steps:
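HEK 293T CRE-bla, 2,000 cells/well, 18 h preincubation 37 C/5% CO2; cpds (DMSO) pinned, 3 h; LiveBLAzer B/G FRET substrate, 2 h RT.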

Assay [13] can be described thus: cAMP Responsive Elements (CRE) small molecule antagonists, cell-based qHTS assay (AID 1963591; active = well fitted inhibition curve with a large enough effect in the signal ratio in the repeat runs, not every such curve was filed as active; the % refers to the signal ratio). The gist of the method:
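Beta-lactamase reporter read by FRET substrate (LiveBLAzer B/G) after 2 h at room temperature. CRE-bla HEK293T cells had received compound plus 0.25 uM (final) NKH477 for 3 h at 37 °C.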

Assay [14] concerns the target Beta-2 adrenergic receptor (Homo sapiens) (UniProt P07550). Briefly: Adrenergic beta2 receptor (ADRB2) small molecule antagonists, cell-based qHTS assay (AID 1963592). Also: series mostly up to about 92 µM; nearly all actives have a fitted effect of over 50% in size. An outline of the steps:
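Cells (CHO, stable ADRB2 overexpression) incubated 18-20hr at 37C; compounds added from DMSO; agonist mix (1nM isoproterenol, 100uM IBMX, 25uM Ro-20-1724) added; 0.5hr RT; d2-cAMP and anti-cAMP-cryptate added; 1hr RT; 665/615 nm read.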

Assay [15] has the same target. As to the kind of experiment: Adrenergic beta2 receptor (ADRB2) small molecule agonists, cell-based qHTS assay (AID 1963593).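 Also: CHO cells stably overexpressing human ADRB2.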 The gist of the method: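 CHO cells stably over-expressing ADRB2 were plated overnight at 37C, then dosed with compounds plus a stimulation mix containing 100uM IBMX and 25uM Ro-20-1724 for 0.5hr at room temperature. cAMP was measured by HTRF competition, 1hr.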

The target in assay [16] is D(2) dopamine receptor (Homo sapiens) (UniProt P14416). Briefly: Dopamine D2 receptor (DRD2) small molecule agonists, cell-based qHTS assay (AID 1963594). Also: nearly all actives have a fitted effect of over 35% in size. The gist of the method:
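HEK293 cells stably expressing human DRD2, pre-treated with PDE inhibitor Ro20-1724 (0.1 mM final) and compound 10 min at room temperature, then stimulated with NKH477 (200nM […]) for 30 min. cAMP read by HTRF (665/620 nm).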

For assay [17] the target is unchanged. Briefly: Dopamine D2 receptor (DRD2) small molecule antagonists, cell-based qHTS assay (AID 1963595; active = well fitted inhibition curve with a large enough effect in the signal ratio in the repeat runs, with a control signal flat; the % refers to the signal ratio). The gist of the method:
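HEK293 cells stably expressing DRD2, preincubated with 0.1 mM Ro20-1724 and compounds 10 min, were stimulated with 200 nM NKH477 plus 12 nM quinpirole for 30 min at room temperature; cAMP measured by HTRF (665/620 nm).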

A short description of assay [18]: p53 small molecule agonists, cell-based qHTS assay with rat liver microsomes (AID 1963578). The gist of the method: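 Agonist mode in p53RE-bla reporter cells, with compounds co-incubated 16 h at 37 C alongside 0.5 mg/mL rat liver microsomes and 0.5 mg/mL NADPH (final), followed by a 2 h LiveBLAzer detection step.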
Assay [19] is described as follows: p53 small molecule agonists, cell-based qHTS assay (AID 1963582; active = well fitted activation curve with a large enough effect in the signal ratio in the repeat runs, not every such curve was filed as active; the % refers to the signal ratio). An outline of the steps: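 Reporter line: p53RE-bla. Pre-incubation 5 h, 37 C, 5% CO2; compound (DMSO, pin tool) 16 h, 37 C; B/G FRET substrate 2 h RT; fluorescence intensity read.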

Values without a mark were called inactive. Inconclusive results are not listed. Active and inactive are the calls of the source. Unless noted, calls follow the shape of the full dose curve.
% is scaled to controls: 0 for no effect and ±100 for the full control effect.

Muscarinic acetylcholine receptor M1 (Homo sapiens), sequence (P11229 whole entry, looked up): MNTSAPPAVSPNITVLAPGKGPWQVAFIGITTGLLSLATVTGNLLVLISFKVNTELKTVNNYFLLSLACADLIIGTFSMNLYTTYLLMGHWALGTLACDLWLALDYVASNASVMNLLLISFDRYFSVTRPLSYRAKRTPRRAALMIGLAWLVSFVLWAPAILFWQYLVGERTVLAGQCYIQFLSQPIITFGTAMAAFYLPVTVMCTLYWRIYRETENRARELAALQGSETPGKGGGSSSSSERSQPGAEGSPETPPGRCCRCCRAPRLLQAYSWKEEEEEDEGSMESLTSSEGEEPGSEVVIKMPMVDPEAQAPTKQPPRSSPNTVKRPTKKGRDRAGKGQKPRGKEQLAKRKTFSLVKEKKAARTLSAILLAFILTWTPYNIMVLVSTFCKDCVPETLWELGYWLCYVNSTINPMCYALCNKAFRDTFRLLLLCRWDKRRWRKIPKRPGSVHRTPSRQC
5-hydroxytryptamine receptor 2A (Homo sapiens), sequence (P28223 whole entry, looked up): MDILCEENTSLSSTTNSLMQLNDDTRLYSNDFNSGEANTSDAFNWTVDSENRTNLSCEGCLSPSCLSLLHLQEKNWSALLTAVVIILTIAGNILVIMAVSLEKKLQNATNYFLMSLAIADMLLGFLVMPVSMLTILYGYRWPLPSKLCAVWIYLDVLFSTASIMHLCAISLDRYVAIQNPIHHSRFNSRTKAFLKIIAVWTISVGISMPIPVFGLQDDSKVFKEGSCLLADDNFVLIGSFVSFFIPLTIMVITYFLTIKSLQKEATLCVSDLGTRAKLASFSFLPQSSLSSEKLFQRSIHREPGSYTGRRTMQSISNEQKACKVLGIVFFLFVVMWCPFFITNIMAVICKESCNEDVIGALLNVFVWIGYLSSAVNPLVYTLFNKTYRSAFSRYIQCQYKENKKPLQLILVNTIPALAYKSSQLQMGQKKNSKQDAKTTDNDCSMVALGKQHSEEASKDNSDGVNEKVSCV
KiSS-1 receptor (Homo sapiens), sequence (Q969F8 whole entry, looked up): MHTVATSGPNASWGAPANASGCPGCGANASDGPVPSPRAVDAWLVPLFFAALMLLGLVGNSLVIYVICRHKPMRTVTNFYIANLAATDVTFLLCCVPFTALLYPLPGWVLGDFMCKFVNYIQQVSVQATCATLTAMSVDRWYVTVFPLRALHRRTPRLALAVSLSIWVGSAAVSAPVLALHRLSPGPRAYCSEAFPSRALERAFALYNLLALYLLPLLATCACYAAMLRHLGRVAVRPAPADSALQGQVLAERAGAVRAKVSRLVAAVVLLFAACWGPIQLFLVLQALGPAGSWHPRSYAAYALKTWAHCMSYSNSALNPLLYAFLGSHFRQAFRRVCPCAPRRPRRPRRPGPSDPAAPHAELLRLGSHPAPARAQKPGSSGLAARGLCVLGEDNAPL
Beta-2 adrenergic receptor (Homo sapiens), sequence (P07550 whole entry, looked up): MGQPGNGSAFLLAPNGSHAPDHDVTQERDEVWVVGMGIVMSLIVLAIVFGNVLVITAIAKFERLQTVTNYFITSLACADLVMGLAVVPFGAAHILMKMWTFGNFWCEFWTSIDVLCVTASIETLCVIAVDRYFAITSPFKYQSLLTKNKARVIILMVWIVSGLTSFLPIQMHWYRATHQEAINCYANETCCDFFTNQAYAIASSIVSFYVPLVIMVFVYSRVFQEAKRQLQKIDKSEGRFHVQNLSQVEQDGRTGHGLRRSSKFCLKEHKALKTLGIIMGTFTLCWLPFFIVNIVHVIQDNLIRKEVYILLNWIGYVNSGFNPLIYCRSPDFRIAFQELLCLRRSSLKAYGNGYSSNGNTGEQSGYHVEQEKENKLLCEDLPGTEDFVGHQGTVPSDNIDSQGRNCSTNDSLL
D(2) dopamine receptor (Homo sapiens), sequence (P14416 whole entry, looked up): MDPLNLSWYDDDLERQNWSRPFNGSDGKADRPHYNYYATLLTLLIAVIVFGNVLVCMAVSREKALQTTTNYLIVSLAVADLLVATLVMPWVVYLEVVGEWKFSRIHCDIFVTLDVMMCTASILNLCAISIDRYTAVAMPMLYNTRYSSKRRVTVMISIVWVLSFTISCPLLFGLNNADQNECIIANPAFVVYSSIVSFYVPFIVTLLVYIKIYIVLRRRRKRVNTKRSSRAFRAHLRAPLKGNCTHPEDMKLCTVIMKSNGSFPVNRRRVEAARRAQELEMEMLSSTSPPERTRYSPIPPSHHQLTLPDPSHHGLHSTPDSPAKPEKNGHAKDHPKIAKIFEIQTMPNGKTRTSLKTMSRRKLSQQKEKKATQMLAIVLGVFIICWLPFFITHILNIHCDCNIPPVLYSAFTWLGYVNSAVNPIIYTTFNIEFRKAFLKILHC

For the compound `CCCCN(CCO)CCCC`, the Potency result in assay [1], in assay [2], in [3], in assay [4], in assay [5] and in assay [6] was “inactive” in each case. Further, the Potency entry in [7], in assay [8], in assay [9], in [10], in assay [11] and in assay [12] was “inactive” each time. Moreover, the Potency result in assay [13], in [14], in [15], in assay [16] and in [17] was “inactive” throughout.
`CN(C)CCOC(=O)C(c1ccccc1)C1(O)CCCC1` (stereo not given): the Potency entry in assay [1], in [2], in assay [3], in assay [4], in [5] and in assay [6] was “inactive” in each case. The Potency entry in assay [7], in assay [8], in assay [9], in assay [11], in assay [12] and in assay [13] was “inactive” throughout. The Potency result in assay [14], in assay [16] and in assay [17] was “inactive” in each case.
Regarding `CCCCCCCCCCCCCCCCN(C)C`, the activity change, negative = cytotoxicity was 3.36% [at 8.39 µM] in assay [1], -6.23% [at 5.99 µM] in assay [5], 1.34% [at 5.99 µM] in [6] and 8.26% [at 5.99 µM] in [7]. Moreover, the activity, positive = activation in assay [2] is -0.511% [at 8.39 µM]. Moreover, the activation was 5.47% [at 6.97 µM] in [3]; -0.794% [at 5.23 µM] in assay [4]; -0.0918% [at 5.99 µM] in [18]; 9.5% [at 5.99 µM] in assay [19]; 3.51% [at 7.02 µM] in assay [9]; 0.295% [at 6.97 µM] in assay [11]. Moreover, the activation in assay [12] is -1.13% [at 8.39 µM]. Besides, the activity, negative = inhibition in assay [8] was -3.75% [at 5.62 µM]. Also, the activity change, negative = inhibition is 1.36% [at 8.39 µM] in assay [13] and -3.89% [at 8.38 µM] in assay [17].
On to `CC1=C(C=O)C(C)(C)CCC1`, for which the Potency result in assay [1], in assay [2], in assay [3], in assay [4], in [5] and in [6] was “inactive” throughout. Moreover, the Potency entry in [7], in assay [8], in assay [9], in assay [10], in [11] and in assay [12] was “inactive” each time. The Potency entry in [13], in [14], in assay [15], in [16] and in assay [17] was “inactive” each time.
For the compound `O=C(O)c1c2ccccc2cc2ccccc12`, the Potency result in [1], in assay [3], in assay [4], in [18], in assay [5] and in assay [19] was “inactive” in each case. The Potency result in assay [8], in assay [9], in [11], in [13], in assay [14] and in [15] was “inactive” throughout. Further, the Potency result in assay [16] and in assay [17] was “inactive” in each case. Moreover, the Potency in assay [2] is 48.4 µM (active).
As for `COCCc1ccc(OCC2CO2)cc1` (stereo not given), the Potency result in assay [1], in [2], in assay [3], in [4], in assay [18] and in assay [5] was “inactive” throughout. Also, the Potency result in [6], in [7], in assay [8], in assay [9], in [10] and in [11] was “inactive” in each case. Also, the Potency result in [12], in [13], in [14], in assay [15] and in [17] was “inactive” each time.
Consider `CC1(C)C(=O)NC(=O)N1CO`, for which the Potency result in assay [1], in assay [2], in assay [3], in assay [4], in [18] and in [5] was “inactive” in each case. Moreover, the Potency entry in [6], in [7], in assay [19], in assay [8], in assay [9] and in [10] was “inactive” throughout. The Potency entry in [11], in assay [12], in [13], in assay [14], in assay [15] and in assay [16] was “inactive” throughout. The Potency entry in assay [17] is “inactive”.
Regarding `C/C=C/C(=O)C1=C(C)CCCC1(C)C`, the Potency result in [1], in [2], in [3], in assay [4], in assay [18] and in assay [5] was “inactive” throughout. The Potency entry in assay [6], in assay [7], in assay [19], in [9], in [11] and in [12] was “inactive” each time. The Potency result in [13], in assay [14], in [16] and in assay [17] was “inactive” throughout.
In the case of `Cc1nc([N+](=O)[O-])cn1-c1ccc([N+](=O)[O-])cc1`, the Potency entry in [1], in assay [2], in assay [3], in assay [4], in assay [5] and in assay [6] was “inactive” throughout. In addition, the Potency result in [7], in [8], in assay [9], in [10], in assay [11] and in [12] was “inactive” in each case. Further, the Potency entry in assay [13], in assay [14], in [15], in assay [16] and in assay [17] was “inactive” each time.
In the case of `Nc1ccc2cc(S(=O)(=O)O)cc(O)c2c1N=Nc1ccccc1C(F)(F)F`, the Potency entry in [1], in assay [2], in [3], in assay [4], in assay [5] and in [6] was “inactive” throughout. Moreover, the Potency entry in assay [7], in [8], in assay [9], in assay [10], in assay [11] and in assay [12] was “inactive” throughout. Besides, the Potency result in assay [13], in [14], in assay [15], in assay [16] and in [17] was “inactive” each time.
Take `NNC(=O)CP(=O)(c1ccccc1)c1ccccc1`: the Potency entry in [1], in [2], in assay [3], in assay [4], in [5] and in [6] was “inactive” each time. Moreover, the Potency result in [7], in [8], in assay [9], in assay [10], in assay [11] and in assay [12] was “inactive” in each case. In addition, the Potency entry in assay [13], in [15], in assay [16] and in assay [17] was “inactive” in each case.
Take `CC(C)(O)c1ccc(C(C)(C)O)cc1`: the Potency result in assay [1], in assay [2], in [3], in assay [4], in [5] and in [6] was “inactive” each time. The Potency entry in [7], in assay [8], in assay [9], in assay [10], in [12] and in [13] was “inactive” in each case. Besides, the Potency result in assay [14] and in assay [17] was “inactive” in each case.
